The results in this text go back to PubChem BioAssay (NCI).

Compounds without any hit were thinned out: in the full panel of roughly 83,000, 20% have a hit.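 The endpoint reported here, percent growth, reads 100 for growth as untreated, 0 for no net growth and -100 for all cells dead.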 Activity calls are given as the source filed them. The calls were made as follows: active = growth percent below 10; inactive = the rest.

The first assay concerns MDA-MB-435 melanoma. The assay is described as follows: NCI-60 one-dose screen, 48 h (100 = growth as untreated, 0 = no growth, -100 = all killed). As to conditions: 10 µM.
For `CCCS(=O)(=O)c1oc(-c2ccc(F)cc2)nc1S(=O)(=O)c1ccc(F)cc1`, the growth is -80.3% (active).

Consider `CC(C)CCSc1nc(NC2CC2)c(C#N)c(-c2ccc(C(C)C)cc2)n1`, for which the growth was 112% (inactive).

As for `Cc1ccc(-c2nc3ccc(C(=O)N=Nc4c(O)[nH]c5ccc([N+](=O)[O-])cc45)cc3[nH]2)cc1`, the growth was 62.6% (inactive).

In the next assay the test system is SW-620 colon. The assay is described as above. As to conditions: 10 µM.
For `CN1CCN(c2ccc(Nc3nc(N4CCN(S(=O)(=O)c5ccc(F)cc5)CC4)c4sccc4n3)cc2)CC1`, the growth was -63.8% (active).

For the compound `CCCCCc1ccc(S(=O)(=O)Nc2cc(-c3csc(N(C)C(C)=O)n3)ccc2N2CCN(C)CC2)cc1`, the growth is 8.57% (active).

With `CN1CCN(c2ccc(Nc3nc(NCCCNC(=O)C4CCCCC4)c4sccc4n3)cc2)CC1`, the growth was 40% (inactive).

For the compound `N[C@@H](CSSC[C@H](N)C(=O)Nc1ccc(OCC2CCCC2)cc1)C(=O)Nc1ccc(OCC2CCCC2)cc1`, the growth was -84% (active).

With `COc1ccc2nc(Cl)c(-c3cc(-c4ccccc4)nc(=O)[nH]3)cc2c1`, the growth is 11.1% (inactive).

Consider `O=C(Nc1ccc(OCc2ccccc2)cc1)Nc1ccc(Cl)c(C(F)(F)F)c1`, for which the growth was 13% (inactive).

As for `COc1ccc2[nH]c(O)c(N=NC(=O)COc3ccc(NC(=O)Nc4ccc(Cl)cc4)cc3)c2c1`, the growth is 4.49% (active).

`Cc1cc2c(c(O)c1Br)-c1ncoc1C(=O)[C@]1(C)CC[C@H](C(C)C)[C@H]21`: the growth was 22.8% (inactive).

Turning to `CCN1CCN(c2ccc(NC(=O)Nc3ccc4c(c3F)CCN4c3ccnc(C(=O)NC)c3)cc2C(F)(F)F)CC1`, the growth was -76.9% (active).

As for `O=C1Nc2ccc(F)cc2/C1=C/c1cccc(OCc2ccccc2)c1`, the growth is 8.79% (active).

As to `Cc1ccc(NC(=O)c2ccc(-n3c(=O)[nH]c4ccccc4c3=O)cc2)cc1`, the growth was 113% (inactive).

For the compound `O=C(Nc1ccncc1)c1ccc(-n2c(=O)[nH]c3ccccc3c2=O)cc1`, the growth was 101% (inactive).

With `Cc1ccc(-c2cc(-c3cc4ccccc4nc3Cl)[nH]c(=S)n2)cc1`, the growth was 78.4% (inactive).

`O=C(c1ccc(Cl)cc1)C1[C@H](c2ccc(Br)cc2)[C@@H](c2ccccc2)NC12C(=O)Nc1ccc(Cl)cc12` (stereo not given in full): the growth was -76.4% (active).

In the case of `O=C(O)CCCCCCCCCCN1C(=O)/C(=C/c2cnc(-c3ccc(Cl)cc3)s2)SC1=S`, the growth is 27.6% (inactive).

Regarding `CN1CCN(c2ccc(Nc3nc(N4CCN(S(=O)(=O)c5ccc(Cl)cc5)CC4)c4sccc4n3)cc2)CC1`, the growth is -52.2% (active).

`CN1CCN(c2ccc(C(=O)/C=C/c3cc(Br)ccc3F)cc2)CC1`: the growth is -25.7% (active).

Turning to `O=c1nc(-c2ccccc2)cc(-c2cc3ccccc3nc2Cl)[nH]1`, the growth was -63.6% (active).

`CC1=C2C(=C[C@@](C)(CO)[C@@H]2O)/C(=N\N)[C@](C)(O)C12CC2`: the growth is -9.56% (active).

Regarding `O=C(c1ccc(O)cc1)C1[C@H](c2ccc(Br)cc2)[C@@H](c2ccccc2)NC12C(=O)Nc1ccc(Br)cc12` (stereo not given in full), the growth is -28% (active).

Turning to `COc1ccc(C=CC(=O)c2ccc(-n3c(C)nc4c(cnn4-c4ccccc4)c3=O)cc2)cc1`, the growth is 75.1% (inactive).

For the compound `O=C(c1ccc(O)cc1)C1[C@H](c2ccccc2Br)[C@@H](c2ccccc2)NC12C(=O)Nc1ccc(Cl)cc12` (stereo not given in full), the growth is -0.351% (active).

Consider `O=C(c1ccccc1)n1ccc(-c2cc3cc(Br)ccc3oc2=O)n1`, for which the growth is 45.8% (inactive).

For the compound `C#Cc1ccc(S(=O)(=O)Nc2cccc(-c3csc(NC(C)=O)n3)c2)cc1`, the growth is 95.2% (inactive).

`O=C(N/N=C/c1ccc(-c2cccc([N+](=O)[O-])c2)o1)c1[nH]c2ccc(Br)cc2c1-c1ccccc1`: the growth is 15.5% (inactive).

`O=C(Nc1nc2ccc([N+](=O)[O-])cc2s1)Nc1cc(Cl)ccc1I`: the growth is -50.3% (active).

For `C=C(c1ccc(OC)c(N)c1)c1cc(C)nc2ccccc12`, the growth was 18.4% (inactive).

For the compound `CNC(=O)c1cccc(N2CCc3c2ccc(NC(=O)Nc2ccc(N4CCN(C)CC4)c(C(F)(F)F)c2)c3F)c1`, the growth is -71.7% (active).

Turning to `COc1ccc([C@H]2C(C(=O)c3ccc(Cl)cc3)C3(N[C@@H]2c2ccccc2)C(=O)Nc2ccc(Br)cc23)cc1` (stereo not given in full), the growth is 7.87% (active).

On to `CN1CCN(Cc2ccc(C(=O)Nc3cccc(Nc4ccc5cc(O)ccc5n4)c3)cc2C(F)(F)F)CC1`, for which the growth is -83.1% (active).

For `Brc1ccc(/C=N/Nc2ncnc3sc4c(c23)CCN(Cc2ccccc2)C4)cc1`, the growth is 35% (inactive).

For the compound `COc1ccc(C(C)=C(c2ccc(OCCCN(C)C)cc2)c2ccc(OCCCN(C)C)cc2)cc1`, the growth was -59.4% (active).
